Reference: PubChem BioAssay AID1159580 (chemical genetic matrix, 2015)
Screen size: about 5,500 compounds; about 2,000 (36%) were called active. Inconclusive results (about 18%) are left out. Cut-off read from the data, not from the text of the source: active = normalized growth mostly below about 0.91 (no sharp cut-off); inconclusive = no clear call, values can overlap the other calls; inactive = mostly above about 0.92. The list shows a part of the results.

Assay: chemical genetic growth profiling, strain panel (AID 1159580);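 note: tested at 20 µM; growth read once vehicle control cultures reached saturation at 30 °C; 1 = growth at the plate median or of vehicle wells; lower values mean less growth of the strain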
Conditions: growth OD

Measured: normalized growth

CC1CCCC(C)N1NC(=O)c1ccc(Cl)c(S(N)(=O)=O)c1 (stereo unspecified)
inactive: S. cerevisiae deletion strains, locus YKL009W, strain mrt4, active compounds read low 0.973 | S. cerevisiae deletion strains, locus YKL068W, active compounds read low 0.992 | S. cerevisiae deletion strains, locus YKL085W, strain MDH1 (second series), active compounds read low 0.987 | S. cerevisiae deletion strains, locus YKL085W, strain MDH1, active compounds read low 0.987 | S. cerevisiae deletion strains, locus YKL160W, strain elf1, active compounds read low 0.995 | S. cerevisiae deletion strains, locus YKL190W, strain CNB1, active compounds read low 0.99 | S. cerevisiae deletion strains, locus YKR001C, strain vps1, active compounds read low 1 | S. cerevisiae deletion strains, locus YKR026C, strain gcn3, active compounds read low 0.999 | S. cerevisiae deletion strains, locus YKR091W, strain srl3, active compounds read low 1.02 | S. cerevisiae deletion strains, locus YLL001W, strain dnm1, active compounds read low 1.01 | S. cerevisiae deletion strains, locus YLL026W, active compounds read low 1.02 | S. cerevisiae deletion strains, locus YLL041C, strain sdh2, active compounds read low 0.998 | S. cerevisiae deletion strains, locus YLR027C, strain aat2, active compounds read low 1.03 | S. cerevisiae deletion strains, locus YLR039C, strain RIC1, active compounds read low 0.989 | S. cerevisiae deletion strains, locus YLR058C, strain SHM2, active compounds read low 0.99 | S. cerevisiae deletion strains, locus YLR102C, strain apc9, active compounds read low 0.996 | S. cerevisiae deletion strains, locus YLR113W, strain HOG1, active compounds read low 0.993 | S. cerevisiae deletion strains, locus YLR221C, strain rsa3, active compounds read low 1.04 | S. cerevisiae deletion strains, locus YLR258W, strain gsy2, active compounds read low 0.998 | S. cerevisiae deletion strains, locus YLR262C, strain YPT6 (second series), active compounds read low 1.01 | S. cerevisiae deletion strains, locus YLR262C, strain YPT6, active compounds read low 0.997 | S. cerevisiae deletion strains, locus YLR268W, strain sec22, active compounds read low 0.933 | S. cerevisiae deletion strains, locus YLR320W, strain mms22, active compounds read low 1.02 | S. cerevisiae deletion strains, locus YLR330W, strain CHS5, active compounds read low 0.989 | S. cerevisiae deletion strains, locus YLR342W, strain FKS1 (second series), active compounds read low 1.06 | S. cerevisiae deletion strains, locus YLR342W, strain FKS1, active compounds read low 1.01 | S. cerevisiae deletion strains, locus YLR357W, strain rsc2, active compounds read low 1.05 | S. cerevisiae deletion strains, locus YLR370C, strain arc18, active compounds read low 1.01 | S. cerevisiae deletion strains, locus YLR371W, strain rom2, active compounds read low 1 | S. cerevisiae deletion strains, locus YLR384C, strain iki3, active compounds read low 1.01 | S. cerevisiae deletion strains, locus YLR418C, strain cdc73, active compounds read low 1.01 | S. cerevisiae deletion strains, locus YML016C, strain PPZ1, active compounds read low 0.991 | S. cerevisiae deletion strains, locus YML032C, strain rad52, active compounds read low 0.975 | S. cerevisiae deletion strains, locus YML120C, strain ndi1, active compounds read low 1.01 | S. cerevisiae deletion strains, locus YML124C, strain tub3, active compounds read low 0.988 | S. cerevisiae deletion strains, locus YMR058W, strain fet3, active compounds read low 1.03 | S. cerevisiae deletion strains, locus YMR078C, strain ctf18, active compounds read low 1.01 | S. cerevisiae deletion strains, locus YMR125W, strain sto1, active compounds read low 1.01 | S. cerevisiae deletion strains, locus YMR129W, active compounds read low 1.02 | S. cerevisiae deletion strains, locus YMR205C, strain PFK2, active compounds read low 0.992 | S. cerevisiae deletion strains, locus YMR223W, strain ubp8, active compounds read low 1.03 | S. cerevisiae deletion strains, locus YMR231W, strain pep5, active compounds read low 1.02 | S. cerevisiae deletion strains, locus YMR263W, strain SAP30, active compounds read low 0.982 | S. cerevisiae deletion strains, locus YMR307W, strain GAS1, active compounds read low 1.09 | S. cerevisiae deletion strains, locus YNL067W, strain RPL9B, active compounds read low 0.973 | S. cerevisiae deletion strains, locus YNL071W, strain lat1, active compounds read low 1.02 | S. cerevisiae deletion strains, locus YNL128W, strain TEP1, active compounds read low 1 | S. cerevisiae deletion strains, locus YNL153C, strain GIM3, active compounds read low 0.981 | S. cerevisiae deletion strains, locus YNL183C, strain NPR1, active compounds read low 0.952 | S. cerevisiae deletion strains, locus YNL209W, strain ssb2, active compounds read low 1 | S. cerevisiae deletion strains, locus YNL233W, strain BNI4, active compounds read low 0.977 | S. cerevisiae deletion strains, locus YNL248C, strain rpa49, active compounds read low 1.02 | S. cerevisiae deletion strains, locus YNL250W, strain rad50, active compounds read low 0.981 | S. cerevisiae deletion strains, locus YNL271C, strain bni1, active compounds read low 0.986 | S. cerevisiae deletion strains, locus YNL298W, strain CLA4, active compounds read low 0.985 | S. cerevisiae deletion strains, locus YNL307C, strain MCK1, active compounds read low 0.98 | S. cerevisiae deletion strains, locus YNL322C, strain KRE1, active compounds read low 0.99 | S. cerevisiae deletion strains, locus YNR049C, strain mso1, active compounds read low 1 | S. cerevisiae deletion strains, locus YNR052C, strain pop2, active compounds read low 0.996 | S. cerevisiae deletion strains, locus YOL006C, strain TOP1, active compounds read low 0.953 | S. cerevisiae deletion strains, locus YOL012C, strain htz1 0.717 | S. cerevisiae deletion strains, locus YOL147C, strain pex11, active compounds read low 0.99 | S. cerevisiae deletion strains, locus YOR001W, strain rrp6, active compounds read low 1.02 | S. cerevisiae deletion strains, locus YOR061W, strain CKA2, active compounds read low 0.999 | S. cerevisiae deletion strains, locus YOR069W, strain VPS5, active compounds read low 0.996 | S. cerevisiae deletion strains, locus YOR070C, strain gyp1, active compounds read low 1.02 | S. cerevisiae deletion strains, locus YOR080W, strain dia2, active compounds read low 1.02 | S. cerevisiae deletion strains, locus YOR083W, strain WHI5, active compounds read low 1.01 | S. cerevisiae deletion strains, locus YOR106W, strain vam3, active compounds read low 0.988 | S. cerevisiae deletion strains, locus YOR136W, strain idh2, active compounds read low 1.01 | S. cerevisiae deletion strains, locus YOR144C, strain elg1, active compounds read low 0.994 | S. cerevisiae deletion strains, locus YOR184W, strain ser1, active compounds read low 0.989 | S. cerevisiae deletion strains, locus YOR231W, strain MKK1, active compounds read low 0.979 | S. cerevisiae deletion strains, locus YOR265W, strain rbl2, active compounds read low 1.01 | S. cerevisiae deletion strains, locus YOR270C, strain vph1, active compounds read low 1.04 | S. cerevisiae deletion strains, locus YOR290C, strain snf2, active compounds read low 1.01 | S. cerevisiae deletion strains, locus YOR316C, strain cot1, active compounds read low 0.985 | S. cerevisiae deletion strains, locus YPL051W, strain arl3, active compounds read low 1.02 | S. cerevisiae deletion strains, locus YPL055C, strain LGE1, active compounds read low 1.01 | S. cerevisiae deletion strains, locus YPL078C, strain atp4, active compounds read low 1.02 | S. cerevisiae deletion strains, locus YPL106C, strain sse1, active compounds read low 0.998 | S. cerevisiae deletion strains, locus YPL240C, strain hsp82, active compounds read low 1.01 | S. cerevisiae deletion strains, locus YPL241C, strain CIN2, active compounds read low 1 | S. cerevisiae deletion strains, locus YPL256C, strain CLN2, active compounds read low 0.948 | S. cerevisiae deletion strains, locus YPR119W, strain clb2, active compounds read low 0.99 | S. cerevisiae deletion strains, locus YPR141C, strain kar3, active compounds read low 0.985 | S. cerevisiae deletion strains, locus YPR163C, strain tif3, active compounds read low 0.99 | S. cerevisiae deletion strains, locus YPR167C, strain met16, active compounds read low 0.989 | S. cerevisiae deletion strains, strain wtn01, active compounds read low 0.989 | S. cerevisiae strains, strain wild type, active compounds read low 1.01
active: S. cerevisiae deletion strains, locus YNL322C, strain KRE1 (second series), active compounds read low 1.11 [resistant]
